Targets with a hit are over-represented here; the source holds about 8,800 in all. About 0.5% of all pairs of compound and target were hits.
Legend:
Test in all cases: log2 fold change, soluble protein after heating vs DMSO (PISA); higher = thermal stabilisation; K562 lysate, 10 uM; active = over 0.2 and 3.5 SD of the protein, either way, in both replicates (recomputed)
[1] = compound: C#Cc1cccc(Nc2ncnc3cc(OCCOC)c(OCCOC)cc23)c1 [erlotinib]
How it was run: (§1)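 To prepare the extract, K562 pellets were dounce-homogenised in PBS pH 7.4 with 1 mM MgCl2, giving crude material at 1 mg/mL protein. This was treated with 10 μM compound for 30 min, then heated in aliquots for 3 min over 48°C-58°C before pooling and addition of NP-40 to 0.5% at 4°C. Centrifugation at 21,000xg for 90 min left soluble protein in the supernatant, which TMTpro 16plex LC-MS/MS quantified with equalised channel sums. Results are log-two fold changes in thermal stability compared with solvent controls, from duplicates.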

[2] = compound: C/C(=N\NC(=O)C1=CC(=CC=C1)S(=O)(=O)N2CCOCC2)/C3=C(C=CC(=C3)Cl)O
How it was run: as §1

[3] = compound: C1=CC(=CC=C1C2=NC3=C(N2)C=C(C=C3)C(=O)N)OC4=CC=C(C=C4)Cl
How it was run: as §1

[4] = compound: C1=CC2=C(C=CC(=C2)/C=C\3/C(=O)NC(=NCC4=CC=CS4)S3)N=C1
How it was run: as §1

[5] = compound: C1=CC2=NC=CN=C2C=C1/C=C/3\C(=O)NC(=O)S3
How it was run: as §1

[6] = compound: C1=CC=C(C=C1)C2=NC(=C(N2)C3=CC=NC=C3)C4=CC(=C(C=C4)Cl)O
How it was run: as §1

[7] = compound: C1=CC=C2C(=C1)C3=NNC4=CC=CC(=C43)C2=O
How it was run: as §1

[8] = compound: C1CCN(C1)C(=O)NC2=CC=CC(=C2)NC3=NC=C(C(=N3)NCCC4=CN=CN4)Br
How it was run: as §1

[9] = compound: C1CN(CCC1(CC2=CC=C(C=C2)Cl)N)C3=NC=NC4=C3C=CN4
How it was run: as §1

[10] = compound: C1COCCN1CCN2C3=CC=CC=C3N=C2NC(=O)C4=CC(=CC=C4)[N+](=O)[O-] [IRAK-1-4 Inhibitor I]
How it was run: as §1

[11] = compound: C=CC(=O)N1CCC[C@@H](n2nc(-c3ccc(Oc4ccccc4)cc3)c3c(N)ncnc32)C1 [ibrutinib]
How it was run: as §1

[12] = compound: CC(=O)c1cnc2ccc(-c3cc(Cl)c(O)c(Cl)c3)nc2c1N[C@H]1CC[C@H](CN(C)C)CC1
How it was run: as §1

[13] = compound: CC(C)(C)Cn1c(N)nc2ccc(-c3[nH]c(C(C)(C)C)nc3-c3ccc(F)cc3)nc21 [ralimetinib]
How it was run: as §1

[14] = compound: CC(C)(O)CC(=O)NCCn1ccc2ncnc(Nc3ccc(Oc4cccc(C(F)(F)F)c4)c(Cl)c3)c21
How it was run: as §1

[15] = compound: CC(C)C1=C2N=C(C=C(N2N=C1)NCC3=CC=CC=C3)NCCCCCCN
How it was run: as §1

[16] = compound: CC1=C(C(CC(=O)N1)C2=CC=C(C=C2)C(F)(F)F)C(=O)NC3=C(C=C4C(=C3)C=NN4)F
How it was run: as §1

[17] = compound: CC1=C(C2=C(C=C1)C(=O)C3=CC=CC=C3N2CCCN)C
How it was run: as §1

[18] = compound: CC1=C(C=C(C=C1)NC(=O)C2=CC(=CC=C2)C(C)(C)C#N)NC3=CC4=C(C=C3)N=CN(C4=O)C
How it was run: as §1

[19] = compound: CC1=C(C=C(C=C1)NC(=O)C2=CC(=CC=C2)N(C)C)NC(=O)C3=CC=C(C=C3)O
How it was run: as §1

[20] = compound: CC1=CC=C(C=C1)SC2=C3C=C(SC3=CN=C2)C(=O)N
How it was run: as §1

Measured: log2 fold change

TPST2 (UniProt O60704)
Chain of UniProt O60704 (O60704 whole entry, looked up): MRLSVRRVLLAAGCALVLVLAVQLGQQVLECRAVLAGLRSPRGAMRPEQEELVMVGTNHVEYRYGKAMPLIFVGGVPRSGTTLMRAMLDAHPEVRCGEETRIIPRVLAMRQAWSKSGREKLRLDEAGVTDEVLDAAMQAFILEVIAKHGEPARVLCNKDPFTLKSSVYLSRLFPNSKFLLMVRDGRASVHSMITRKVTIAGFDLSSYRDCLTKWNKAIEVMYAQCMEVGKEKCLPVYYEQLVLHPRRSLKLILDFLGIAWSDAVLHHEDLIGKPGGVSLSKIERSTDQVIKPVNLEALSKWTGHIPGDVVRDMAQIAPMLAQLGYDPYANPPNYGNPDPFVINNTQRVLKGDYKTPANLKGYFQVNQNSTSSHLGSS
inactive: [1] -0.064 | [2] -0.062 | [3] 0.042 | [4] 0.049 | [5] -0.002 | [6] -0.016 | [7] -0.06 | [8] 0.015 | [9] 0.032 | [10] -0.038 | [11] -0.098 | [12] -0.036 | [13] 0.006 | [14] 0.019 | [15] -0.08 | [16] 0.039 | [17] -0.06 | [18] -0.039 | [19] -0.036 | [20] -0.08

TRIM33 (UniProt H0Y612)
inactive: [1] -0.006 | [2] -0.002 | [3] 0.05 | [4] -0.126 | [5] -0.071 | [6] -0.01 | [7] -0.009 | [8] -0.065 | [9] -0.023 | [10] 0.176 | [11] 0.016 | [12] -0.003 | [13] 0.135 | [14] -0.084 | [15] 0.068 | [16] -0.099 | [17] -0.004 | [18] -0.031 | [19] -0.009 | [20] -0.012

TUBA1C (UniProt Q9BQE3)
inactive: [1] 0.007 | [2] -0.028 | [3] 0.044 | [4] -0.019 | [5] -0.012 | [6] 0.031 | [7] -0.077 | [8] -0.008 | [9] 0.014 | [10] 0.04 | [11] -0.001 | [12] 0.017 | [13] 0.007 | [14] -0.043 | [15] 0.032 | [16] 0.015 | [17] -0.035 | [18] -0.012 | [19] 0.043 | [20] 0.009

UFM1 (UniProt P61960)
Chain of UniProt P61960 (P61960 whole entry, looked up): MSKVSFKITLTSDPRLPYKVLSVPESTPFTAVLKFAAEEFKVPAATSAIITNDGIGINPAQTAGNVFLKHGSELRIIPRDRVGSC
inactive: [1] 0.035 | [2] 0.078 | [3] -0.003 | [4] 0.085 | [5] 0.029 | [6] -0.013 | [7] 0.123 | [8] 0.066 | [9] 0.013 | [10] -0.009 | [11] 0.059 | [12] 0.072 | [13] 0.008 | [14] -0.014 | [15] -0.003 | [16] -0.04 | [17] -0.007 | [18] -0.097 | [19] -0.038 | [20] 0.109

TMEM164 (UniProt Q5U3C3)
Chain of UniProt Q5U3C3 (Q5U3C3 whole entry, looked up): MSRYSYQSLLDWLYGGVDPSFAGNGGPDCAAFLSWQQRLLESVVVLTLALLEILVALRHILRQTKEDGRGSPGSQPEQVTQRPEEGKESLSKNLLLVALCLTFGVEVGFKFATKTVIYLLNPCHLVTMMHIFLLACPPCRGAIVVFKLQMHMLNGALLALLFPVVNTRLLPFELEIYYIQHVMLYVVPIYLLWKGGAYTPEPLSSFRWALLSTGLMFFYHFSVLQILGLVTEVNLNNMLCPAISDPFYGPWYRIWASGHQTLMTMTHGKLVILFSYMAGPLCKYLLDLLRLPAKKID
inactive: [1] 0.067 | [2] -0.141 | [3] -0.009 | [4] -0.093 | [5] 0.104 | [6] -0.056 | [7] -0.211 | [8] -0.057 | [9] 0.153 | [10] 0.094 | [11] 0.053 | [12] -0.066 | [13] -0.171 | [14] -0.252 | [15] -0.035 | [16] -0.184 | [17] -0.153 | [18] 0.255 | [19] 0.027 | [20] -0.061

TRIP12 isoform 2 (UniProt Q14669)
inactive: [1] 0.034 | [2] 0.013 | [3] -0.014 | [4] 0.004 | [5] 0.024 | [6] -0.027 | [7] -0.02 | [8] 0.019 | [9] -0.021 | [10] -0.032 | [11] 0 | [12] -0.031 | [13] 0.109 | [14] 0.044 | [15] -0.028 | [16] -0.004 | [17] 0.066 | [18] 0.058 | [19] -0.012 | [20] 0.031

TEX30 (UniProt Q5JUR7)
Chain of UniProt Q5JUR7 (Q5JUR7 whole entry, looked up): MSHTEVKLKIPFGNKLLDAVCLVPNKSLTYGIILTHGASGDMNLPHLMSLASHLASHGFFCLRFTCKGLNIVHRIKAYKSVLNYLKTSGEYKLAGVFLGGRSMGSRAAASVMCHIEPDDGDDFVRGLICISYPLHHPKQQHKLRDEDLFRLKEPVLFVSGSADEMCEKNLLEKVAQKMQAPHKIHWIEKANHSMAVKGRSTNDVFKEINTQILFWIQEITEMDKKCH
inactive: [1] -0.012 | [2] -0.106 | [3] -0.112 | [4] 0.03 | [5] 0.046 | [6] -0.009 | [7] -0.065 | [8] -0.034 | [9] -0.007 | [10] -0.031 | [11] 0.17 | [12] 0.003 | [13] 0.047 | [14] -0.053 | [15] -0.045 | [16] -0.033 | [17] 0.016 | [18] -0.027 | [19] 0.019 | [20] 0.019

TMEM87B (UniProt Q96K49)
Chain of UniProt Q96K49 (Q96K49 whole entry, looked up): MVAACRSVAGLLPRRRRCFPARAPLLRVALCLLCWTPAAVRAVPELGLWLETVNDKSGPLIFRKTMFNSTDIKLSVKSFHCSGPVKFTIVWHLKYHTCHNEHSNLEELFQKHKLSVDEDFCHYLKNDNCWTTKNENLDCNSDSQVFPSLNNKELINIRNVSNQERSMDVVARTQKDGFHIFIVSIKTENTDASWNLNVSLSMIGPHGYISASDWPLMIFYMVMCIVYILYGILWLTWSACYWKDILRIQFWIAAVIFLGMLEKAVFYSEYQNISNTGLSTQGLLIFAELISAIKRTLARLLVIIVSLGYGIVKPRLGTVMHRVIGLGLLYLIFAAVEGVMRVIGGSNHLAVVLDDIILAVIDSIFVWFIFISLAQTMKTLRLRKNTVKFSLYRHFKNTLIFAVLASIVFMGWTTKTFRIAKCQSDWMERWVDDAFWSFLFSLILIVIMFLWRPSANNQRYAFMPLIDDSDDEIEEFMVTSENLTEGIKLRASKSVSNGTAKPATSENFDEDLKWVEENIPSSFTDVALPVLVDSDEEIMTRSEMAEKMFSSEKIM
inactive: [1] -0.016 | [2] 0.103 | [3] 0.093 | [4] -0.003 | [5] 0.117 | [6] 0.03 | [7] -0.019 | [8] 0.006 | [9] -0.008 | [10] -0.045 | [11] -0.076 | [12] -0.017 | [13] -0.003 | [14] -0.001 | [15] -0.047 | [16] -0.011 | [17] -0.01 | [18] -0.012 | [19] 0.028 | [20] -0.012

UBE2L6 (UniProt O14933)
Chain of UniProt O14933 (O14933 whole entry, looked up): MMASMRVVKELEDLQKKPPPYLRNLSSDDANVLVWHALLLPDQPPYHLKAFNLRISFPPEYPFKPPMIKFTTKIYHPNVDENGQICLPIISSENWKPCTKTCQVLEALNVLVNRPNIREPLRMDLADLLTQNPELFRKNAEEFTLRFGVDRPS
inactive: [1] 0.062 | [2] -0.03 | [3] 0.007 | [4] -0.003 | [5] -0.065 | [6] -0.001 | [7] 0.023 | [8] -0.014 | [9] 0.144 | [10] 0.047 | [11] 0.152 | [12] 0.012 | [13] -0.002 | [14] -0.041 | [15] -0.009 | [16] -0.033 | [17] -0.014 | [18] -0.019 | [19] -0.007 | [20] 0.002

UBA1 (UniProt P22314)
Chain of UniProt P22314 (P22314 whole entry, looked up): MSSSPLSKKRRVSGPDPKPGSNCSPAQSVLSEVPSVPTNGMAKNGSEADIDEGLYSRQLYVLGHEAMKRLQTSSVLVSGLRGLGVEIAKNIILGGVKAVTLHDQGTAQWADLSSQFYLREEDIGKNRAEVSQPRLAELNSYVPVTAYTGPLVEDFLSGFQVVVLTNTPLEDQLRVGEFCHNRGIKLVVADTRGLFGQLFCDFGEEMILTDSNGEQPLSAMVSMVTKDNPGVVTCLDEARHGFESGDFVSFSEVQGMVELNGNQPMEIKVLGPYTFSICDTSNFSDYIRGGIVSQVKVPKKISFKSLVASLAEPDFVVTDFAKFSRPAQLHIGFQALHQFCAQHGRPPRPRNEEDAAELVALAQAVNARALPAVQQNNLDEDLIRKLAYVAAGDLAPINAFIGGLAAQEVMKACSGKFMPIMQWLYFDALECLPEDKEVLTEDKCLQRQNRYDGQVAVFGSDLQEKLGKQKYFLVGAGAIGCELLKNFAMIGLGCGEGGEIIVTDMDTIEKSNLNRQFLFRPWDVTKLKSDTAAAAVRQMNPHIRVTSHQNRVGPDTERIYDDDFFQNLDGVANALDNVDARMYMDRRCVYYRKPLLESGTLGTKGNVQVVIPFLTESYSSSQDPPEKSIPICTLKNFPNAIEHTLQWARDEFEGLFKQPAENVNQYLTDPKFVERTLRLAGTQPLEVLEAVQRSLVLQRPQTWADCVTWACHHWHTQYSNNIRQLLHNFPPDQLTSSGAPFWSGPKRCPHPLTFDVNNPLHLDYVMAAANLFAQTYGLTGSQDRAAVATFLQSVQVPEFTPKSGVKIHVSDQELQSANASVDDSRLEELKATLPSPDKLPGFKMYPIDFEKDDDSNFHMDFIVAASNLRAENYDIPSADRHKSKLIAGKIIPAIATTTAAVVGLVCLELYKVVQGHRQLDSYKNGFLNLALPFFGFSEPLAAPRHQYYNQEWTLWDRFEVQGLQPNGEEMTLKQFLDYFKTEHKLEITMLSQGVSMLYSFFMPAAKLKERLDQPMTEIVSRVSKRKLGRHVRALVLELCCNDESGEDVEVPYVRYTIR
inactive: [1] 0.034 | [2] 0.017 | [3] -0.022 | [4] 0.003 | [5] 0.004 | [6] 0.002 | [7] -0.044 | [8] 0 | [9] 0.02 | [10] -0.013 | [11] -0.002 | [12] 0.003 | [13] 0.053 | [14] 0 | [15] 0.027 | [16] -0.018 | [17] 0.006 | [18] 0 | [19] 0.015 | [20] 0.02

TBC1D2B (UniProt Q9UPU7)
inactive: [1] -0.005 | [2] -0.028 | [3] 0.098 | [4] 0.03 | [5] -0.053 | [6] 0.042 | [7] -0.111 | [8] -0.031 | [9] -0.024 | [10] -0.075 | [11] 0.075 | [12] -0.017 | [13] 0.008 | [14] 0.003 | [15] -0.054 | [16] 0.058 | [17] 0.006 | [18] -0.03 | [19] 0.031 | [20] 0.025

TLE3 isoform 4 (UniProt Q04726)
Chain of UniProt Q04726 (Q04726 whole entry, looked up): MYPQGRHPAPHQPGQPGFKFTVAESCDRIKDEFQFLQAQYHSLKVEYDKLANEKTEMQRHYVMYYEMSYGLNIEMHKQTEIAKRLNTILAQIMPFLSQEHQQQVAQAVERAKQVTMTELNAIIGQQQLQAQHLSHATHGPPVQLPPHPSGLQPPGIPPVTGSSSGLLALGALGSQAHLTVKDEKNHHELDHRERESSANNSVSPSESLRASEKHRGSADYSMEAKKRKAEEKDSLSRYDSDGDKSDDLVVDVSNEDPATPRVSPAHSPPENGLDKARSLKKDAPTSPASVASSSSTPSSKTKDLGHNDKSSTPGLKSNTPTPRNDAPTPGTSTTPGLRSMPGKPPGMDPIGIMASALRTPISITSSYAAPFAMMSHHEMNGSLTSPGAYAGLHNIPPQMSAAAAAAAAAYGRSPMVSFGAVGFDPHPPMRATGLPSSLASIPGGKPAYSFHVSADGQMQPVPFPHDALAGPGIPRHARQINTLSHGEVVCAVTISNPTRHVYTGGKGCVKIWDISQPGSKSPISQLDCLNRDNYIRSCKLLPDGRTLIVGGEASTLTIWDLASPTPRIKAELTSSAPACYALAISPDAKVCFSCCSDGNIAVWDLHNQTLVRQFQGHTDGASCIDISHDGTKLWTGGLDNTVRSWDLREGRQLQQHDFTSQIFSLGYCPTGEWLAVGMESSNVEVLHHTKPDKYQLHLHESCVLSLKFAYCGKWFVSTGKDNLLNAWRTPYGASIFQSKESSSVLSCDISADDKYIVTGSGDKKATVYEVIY
inactive: [1] 0.005 | [2] -0.025 | [3] 0.03 | [4] -0.012 | [5] 0 | [6] 0.016 | [7] -0.002 | [8] -0.006 | [9] 0.029 | [10] -0.016 | [11] -0.002 | [12] -0.01 | [13] 0.003 | [14] -0.005 | [15] 0 | [16] -0.023 | [17] 0.012 | [18] -0.016 | [19] 0.003 | [20] -0.022

TMEM87A (UniProt Q8NBN3)
Chain of UniProt Q8NBN3 (Q8NBN3 whole entry, looked up): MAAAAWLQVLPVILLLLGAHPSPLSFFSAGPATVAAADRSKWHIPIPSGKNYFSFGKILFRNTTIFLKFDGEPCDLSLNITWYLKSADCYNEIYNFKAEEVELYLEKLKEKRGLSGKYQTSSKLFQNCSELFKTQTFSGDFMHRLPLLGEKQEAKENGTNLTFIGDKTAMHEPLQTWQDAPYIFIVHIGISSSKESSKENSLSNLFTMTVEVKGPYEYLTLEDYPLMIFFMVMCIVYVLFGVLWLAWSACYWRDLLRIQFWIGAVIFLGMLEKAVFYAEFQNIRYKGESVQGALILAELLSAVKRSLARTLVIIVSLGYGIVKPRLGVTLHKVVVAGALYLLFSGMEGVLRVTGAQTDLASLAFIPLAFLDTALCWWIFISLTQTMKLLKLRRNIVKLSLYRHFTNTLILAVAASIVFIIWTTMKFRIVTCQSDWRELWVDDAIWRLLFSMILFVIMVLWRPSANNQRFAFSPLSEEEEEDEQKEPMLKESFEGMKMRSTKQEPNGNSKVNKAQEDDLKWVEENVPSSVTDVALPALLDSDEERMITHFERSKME
inactive: [1] -0.015 | [2] -0.021 | [3] 0.01 | [4] 0.037 | [5] -0.02 | [6] -0.02 | [7] -0.027 | [8] 0.031 | [9] -0.004 | [10] -0.028 | [11] -0.002 | [12] 0.019 | [13] -0.031 | [14] -0.035 | [15] -0.075 | [16] -0.017 | [17] -0.02 | [18] 0.016 | [19] 0.004 | [20] -0.02

TXNRD2 (UniProt Q9NNW7)
Chain of UniProt Q9NNW7 (Q9NNW7 whole entry, looked up): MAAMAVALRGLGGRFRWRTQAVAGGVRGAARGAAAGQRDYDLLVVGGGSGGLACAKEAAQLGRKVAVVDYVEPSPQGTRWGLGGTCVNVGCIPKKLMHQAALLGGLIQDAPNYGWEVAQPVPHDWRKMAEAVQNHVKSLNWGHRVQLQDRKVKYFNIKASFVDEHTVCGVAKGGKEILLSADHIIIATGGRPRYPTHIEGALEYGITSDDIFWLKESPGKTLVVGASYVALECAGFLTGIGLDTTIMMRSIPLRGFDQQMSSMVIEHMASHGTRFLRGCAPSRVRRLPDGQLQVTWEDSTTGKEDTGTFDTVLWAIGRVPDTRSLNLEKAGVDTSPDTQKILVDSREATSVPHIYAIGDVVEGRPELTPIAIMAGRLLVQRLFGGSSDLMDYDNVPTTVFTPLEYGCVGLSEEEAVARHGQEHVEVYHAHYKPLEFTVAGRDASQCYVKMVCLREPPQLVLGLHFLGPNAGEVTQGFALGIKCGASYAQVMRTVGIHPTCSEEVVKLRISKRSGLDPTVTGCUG
inactive: [1] -0.01 | [2] -0.085 | [3] 0.049 | [4] 0.008 | [5] -0.025 | [6] 0.009 | [7] -0.031 | [8] 0.017 | [9] 0.044 | [10] -0.007 | [11] 0.014 | [12] -0.002 | [13] 0.025 | [14] -0.107 | [15] 0 | [16] 0.008 | [17] -0.038 | [18] -0.014 | [19] 0.001 | [20] 0.006

TMEM263 (UniProt Q8WUH6)
inactive: [1] -0.114 | [2] -0.104 | [3] 0.273 | [4] -0.119 | [5] -0.022 | [6] -0.05 | [7] -0.012 | [8] -0.006 | [9] 0.095 | [10] 0.026 | [11] -0.04 | [12] -0.003 | [13] -0.037 | [14] -0.174 | [15] -0.002 | [16] 0.349 | [17] 0.049 | [18] -0.058 | [19] 0.004 | [20] -0.079

UBE2D1 (UniProt P51668)
Chain of UniProt P51668 (P51668 whole entry, looked up): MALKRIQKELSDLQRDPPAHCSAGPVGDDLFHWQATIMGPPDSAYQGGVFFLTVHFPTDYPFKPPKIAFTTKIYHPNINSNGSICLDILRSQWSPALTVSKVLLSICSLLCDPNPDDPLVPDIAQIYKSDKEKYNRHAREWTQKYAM
inactive: [1] -0.043 | [2] 0.008 | [3] 0.072 | [4] -0.007 | [5] -0.032 | [6] 0.008 | [7] -0.006 | [8] -0.042 | [9] 0.015 | [10] -0.038 | [11] -0.033 | [12] 0.017 | [13] -0.009 | [14] 0.073 | [15] 0.01 | [16] -0.03 | [17] -0.007 | [18] -0.002 | [19] 0.043 | [20] -0.007

From the supplement of paper PMC10849652
